# Bioassay records from PubChem.
# An excerpt weighted towards active compounds, which were near 2.7% of everything screened.
# Nrf2 ARE act: qHTS of Nrf2 Activators; AREc32 ARE-luciferase reporter (MCF7-derived line), luminescence, 24 h; Potency, µM (doses to about 46.1 µM), inactives show at the highest dose activation, actives largely listed as activators; 0.31% of 410,000 active; note: potency is the fitted concentration of half-maximal effect; % of control where 0% means no effect; nearly all actives have a fitted effect of over 65% in size
#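 AREc32 cells carrying an ARE-driven firefly luciferase, 1000 cells/well in OPTI-MEM with 5% FBS, dosed after overnight attachment and incubated 24 hr at 37 deg C. Steady-Glo luminescence read after 30 min at RT.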
# mIDH1 inhibitor: qHTS for Inhibitors of mutant isocitrate dehydrogenase 1 (IDH1): qHTS; 0.093% of 390,000 active; IDH1-R132H enzyme, NADPH consumption, diaphorase/resazurin fluorescence; Potency, µM (series often up to 76.6 µM), for inactives: at the highest dose activity change, negative = inhibition, hits mostly inhibitors; Isocitrate dehydrogenase [NADP] cytoplasmic (Homo sapiens), O75874; note: potency is the fitted concentration of half-maximal effect; % is set by controls: 0 for no effect and ±100 for the full control effect; nearly all actives have a fitted effect of over 65% in size
# Target sequence (O75874 whole entry R132H, stated change not applied): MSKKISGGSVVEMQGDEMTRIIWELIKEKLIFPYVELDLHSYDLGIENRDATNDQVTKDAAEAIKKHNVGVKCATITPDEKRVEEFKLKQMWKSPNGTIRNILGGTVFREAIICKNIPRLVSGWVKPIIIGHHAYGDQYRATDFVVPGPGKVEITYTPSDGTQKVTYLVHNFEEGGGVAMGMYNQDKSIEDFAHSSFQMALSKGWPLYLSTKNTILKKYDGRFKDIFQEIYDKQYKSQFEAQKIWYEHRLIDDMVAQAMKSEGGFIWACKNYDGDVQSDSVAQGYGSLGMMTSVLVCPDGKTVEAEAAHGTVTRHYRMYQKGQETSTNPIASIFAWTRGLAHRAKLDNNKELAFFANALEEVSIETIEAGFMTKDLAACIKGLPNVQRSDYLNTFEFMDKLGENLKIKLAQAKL
#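 IDH1-R132H (0.5 ug/mL dispensed) in pH 7.5 Tris buffer was preincubated 30 min with compound, then given a substrate mix of 0.016 mM NADPH and 2 mM alpha-KG for 80 min at room temperature; remaining NADPH was read by diaphorase/resazurin fluorescence.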
# LDHA block: qHTS assay for inhibitors of human lactate dehydrogenase; L-lactate dehydrogenase A chain (Homo sapiens), P00338; purified LDHA, NADH/diaphorase-resazurin fluorescence; active compounds read low; activity change, % (values are at about 110 or 230 µM); 0.15% of 480,000 active; AID 1347041, 2019; in the data active = activity change below about -30%; inconclusive = mostly about -25% to -30%;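 note: plate controls were DMSO wells for no effect and wells without enzyme for full effect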
#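 Remaining NADH was detected by diaphorase (0.133 mg/mL) converting 37 µM resazurin to fluorescent resorufin, read at 0 and 20 minutes. The preceding 5-minute room-temperature reaction used 2 nM LDHA, 0.2 mM sodium pyruvate and 0.06 mM NADH at pH 7.4.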
# Nrf2 inh: Nrf2 qHTS screen for inhibitors; A549 ARE-Fluc reporter, luciferase luminescence, 18-24 h; Potency, µM (series often up to 46 µM), for inactives: at the top dose activity change, negative = inhibition, usual class: inhibitors; 2.1% of 360,000 active; AID 504444, 2011; note: potency is the fitted concentration of half-maximal effect; % is set by controls: 0 for no effect and ±100 for the full control effect; nearly all actives have a fitted effect of over 60% in size
#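 Concentration-response testing used A549 ARE_Fluc cells at 5000 cells/well. Following an 18-24 h compound incubation, viability was read by fluorescence (Ex 405/Em 525) and luciferase output by luminescence.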
# A549 viability: Nrf2 qHTS screen for inhibitors: counterscreen for cytotoxicity; A549 ARE-Fluc cells, CellTiter-Fluor viability, 18-24 h; Potency, µM (highest dose often 46 µM), for the others: at the top dose activity change, negative = cytotoxicity, usual class: inhibitors; 0.16% of 390,000 active; note: potency is the fitted concentration of half-maximal effect; % is set by controls: 0 for no effect and ±100 for the full control effect
#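 A549 ARE_Fluc cells in 5% FBS OPTI-MEM were exposed to compounds in concentration-response for 18-24 h at 37 deg C. Viability was read by CellTiter-Fluor fluorescence (Ex 405/Em 525) after 30 min, before the luciferase read.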
# ALOX12 inh: Primary qHTS assay for inhibitors of human arachidonate 12S-lipoxygenase (ALOX12): Round 2 | Potency, µM (titrated, usually from 108 µM), for the others: at the highest dose activity change, negative = inhibition, actives largely listed as inhibitors | purified 12hLO, xylenol orange hydroperoxide absorbance | 1.1% of 580,000 active | AID 1671190, 2021 | Polyunsaturated fatty acid lipoxygenase ALOX12 (Homo sapiens), P18054; note: potency is the fitted concentration of half-maximal effect; % is set by controls: 0 for no effect and ±100 for the full control effect
#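 Hydroperoxide product was detected by ferrous iron/xylenol orange as the 573 to 405 nm absorbance ratio. Arachidonic acid at 40 uM (final) was turned over for 30 min at room temperature by 150 nM human 12hLO, pH 7.0 Hepes buffer, after 15 min compound preincubation.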
# Numbers without * were called inactive; i = inactive; ? = inconclusive; . = no result given; ! = not active in a repeat; [ ] = remark or other dose. Unless noted, calls come from the whole dose curve; as a rule, active = well fitted curve in the direction sought with a large enough effect; inconclusive = small, poorly fitted or top-dose-only effect, or another doubt; inactive = no such curve, though single readings can be large; an effect the other way counts as inactive or inconclusive.
SMILES,Nrf2 ARE act,mIDH1 inhibitor,LDHA block,Nrf2 inh,A549 viability,ALOX12 inh
COc1ccc(Cc2noc(CN3CCN(Cc4cccc(Cl)c4)CC3)n2)cc1OC,0%[9.22 µM],0%,2,?,1%,10%
Cn1c(CCn2ccccc2=O)nc2cc(NC(=O)c3ccccc3)ccc21,.,.,11,.,.,16%
CC(C)C(NC(=O)COc1ccc2ccccc2c1)C(=O)N/N=C/C=C/c1ccccc1 (stereo not drawn),1%,9%,-22,.,13%,8.9µM*
Nc1ccc(C(=O)OCCc2ccccc2)cc1,-1%,0%,0,?,2%,-5%
CCOC(=O)c1oc2ccccc2c1CN1CCN(C)CC1,3%,9%,3,20%,1%,35µM*
Cc1ccc(C(=O)Cn2c(Cl)nc3c2c(=O)n(C)c(=O)n3C)c(C)c1,.,.,-17,.,.,-22%
Cc1ccc(N2NC3(CCC(C)CC3)NC2=S)cc1 (stereo not drawn),.,.,6,.,.,1.3µM*
CCN1/C(=C/C=C/C=C/C=C/c2sc3ccccc3[n+]2CC)Sc2ccccc21,2%,-7%,-8,21µM*,?,40µM*
O=c1cc(-c2ccccc2F)oc2ccccc12,?,7%,-2,19%,-6%,0%
COc1cccc(C(=O)COc2cccc(NC(=O)c3cccc([N+](=O)[O-])c3)c2)c1,0%,6%,-5,18µM*,-18%,160%
CCOc1ccc(OCC)c(S(=O)(=O)NCCOC23CC4CC(CC(C4)C2)C3)c1,0%,2%,-5,?,0%,-1%
O=C(NNC1=Nc2ccccc2SC1)c1ccc(F)cc1,9%,22%,-7,23µM*,-20%,112%
S=C(Nc1ccc(Oc2ccccc2)cc1)N1CCN(c2ccccn2)CC1,2%,7%,-3,16µM*,-21%,-23%
COc1cc(C)c(NC(=O)c2ccc3c(c2)NC(=O)CS3)cc1OC,.,.,28,.,.,20µM*
Cc1cccc(C(=O)N=c2c(C#N)cc3c(=O)n4cccc(C)c4nc3n2Cc2ccco2)c1,6%,0%,9,?,9%,35µM*!
CCn1c(CSCc2ccc(C)cc2)nnc1SCC(=O)N1CCN(c2ccccc2)CC1,3%,1%,1,21µM*,?,-8%
Cc1cccc(/C=N/n2c(COc3ccccc3)n[nH]c2=S)c1,0%,3%,-3,-8%,1%,40µM*
O=C(NCC1CCCO1)C(c1ccncc1)N(Cc1cccs1)C(=O)Cn1nnc(-c2ccc(F)cc2)n1 (stereo not drawn),0%,2%,-1,?,-6%,-7%
Cc1ccc(CCN2CCC3(Cc4ccccc4CNC3=O)C2)cc1 (stereo not drawn),.,.,.,.,.,13µM*
Cc1ccsc1C(=O)Nc1ccc2c(c1)CCC2,.,.,-6,.,.,5%
CCc1ccc2oc(C(=O)Nc3ccc(C)c(Cl)c3)cc(=O)c2c1,.,.,-8,.,.,-17%
COc1cccc(-c2nn(-c3ccccc3)cc2C(=O)NCC(C)(C)N2CCOCC2)c1,.,.,-31*,.,.,?
CN(C)C(=O)CNS(=O)(=O)c1cc(F)ccc1F,.,.,-1,.,.,42%
COc1ccc(CN2C(=O)[C@@H]3C[C@@H](CN3Cc3ccccc3C)Oc3ccccc32)cc1,.,.,.,.,.,-2%[176 µM]
CCOC(=O)C1=C(CCl)NC(=O)NC1c1ccc2c(c1)OCO2 (stereo not drawn),21%,-9%,2,15µM*,-18%,?
SMILES,Nrf2 ARE act,mIDH1 inhibitor,LDHA block,Nrf2 inh,A549 viability,ALOX12 inh
CSc1ccc(/C=C2/C(=O)c3ccccc3OC2c2ccccc2)cc1 (stereo not drawn),.,.,12,.,.,?
CC(C)Oc1ccccc1NC(=O)CSc1nc2ccccc2c(=O)n1C,3%,19%,1,?,0%,417%
CC(C)(C)c1ccc(C(=O)Nc2ccc(NC(=O)c3ccco3)cc2)cc1,10%,8%,-18,9.2µM*,?,13%
O=C1C(Nc2ccccc2)=C(N2CCCCC2)C(=O)c2ccccc21,-1%,0%,23,-10%,-7%,-14%
Clc1ccc2c(NCc3ccccn3)ncnc2c1,6.3µM*,0%,-11,.,-1%,-21%
CC(C)C(=O)Nc1ccc(NC(=O)c2cccs2)cn1,1%,2%,2,10%,-4%,45µM*
N=C1SCC(=O)N1c1ccccc1Cl,0%,-13%,-10,-5%,8%,3%
O=C(CN(Cc1ccco1)C(=O)c1ccc([N+](=O)[O-])cc1)Nc1ccccc1C(F)(F)F,3%,3%,0,6%,-8%,?
CCC/C(=N\NC(N)=S)c1ccccc1,.,.,-6,.,.,?
CCOC(=O)COc1ccc2c(=O)c(Oc3ccccc3OC)c(C)oc2c1,.,.,-2,.,.,3%
COc1ccc(NCc2n[nH]c(=O)c3ccccc23)cc1,0%,11%,10,-27%,-1%,-11%
O=C(Nc1nc(-c2ccc(Cl)s2)cs1)C1CC1,.,.,-34*,.,.,?
Cc1cc(C)c(-c2csc(NC(=O)/C=C/c3cccs3)n2)c(C)c1,3%,-1%,-4,23µM*,-16%,-14%
Cc1cccc(C(=O)NC(Nc2ccc(I)cc2)C(Cl)(Cl)Cl)c1 (stereo not drawn),.,.,-1,.,.,?
N#CCCN(C(=O)CSc1nc2nc(-c3cccs3)cc(C(F)(F)F)c2c(=O)[nH]1)c1ccccc1,-1%,?,-12,21µM*,2%,-1%
COc1cc(NC(=O)CCc2ncc(-c3ccc(Cl)cc3)o2)cc(OC)c1,.,.,1,.,.,0%
Cc1ccc(NC(=O)C2CCN(S(=O)(=O)c3ccc4c(c3)CCCC(=O)N4)CC2)cc1N(C)C,0%,-6%,2,?,-4%,-1%
CC(=O)N1CCN(Cc2nc3cc(NC(=O)c4ccc(Cl)cc4)ccc3n2C)CC1,2%,3%,1,10µM*,-15%[1.84 µM],27%
COc1cccc(Cl)c1NC(=O)N1CCN(c2ccnc3cc(Cl)ccc23)CC1,5%,-1%,-2,23µM*,-25%,10%
COc1ccccc1NC(=S)NCCSc1ccc(C)cc1,0%,-4%,-3,-14%,-4%,45µM*
Cc1nc(SCc2nc3ccccc3[nH]2)c2oc3cc(Br)ccc3c2n1,10%,.,-6,-14%,-1%,-5%
Cc1ccc(CCNC(=O)C2CCN(S(=O)(=O)c3ccc4c(c3)NC(=O)C(C)S4)CC2)cc1 (stereo not drawn),3%,0%,-6,16µM*,-25%,-12%
